Source: PubChem
TDP1 cell CPT – growth inhibition of DT40 Tdp1-/-;hTDP1 cells with camptothecin (screen for TDP1 inhibitors); chicken DT40 Tdp1-/-;hTDP1 cells + 20 nM CPT, ATP luminescence, 48 h; Potency, µM (doses to about 46.2 µM), for the others: at the top dose activity change, negative = growth inhibition, hits mostly inhibitors; 420,000 compounds, 12% hits; note: potency is the fitted concentration of half-maximal effect; nearly all actives have a fitted effect of over 55% in size
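Chicken DT40 Tdp1-/- cells complemented with human TDP1, 400 cells/well, exposed to compounds plus 20 nM camptothecin for at least 48 h at 37 C; viability read as ATP content by CellTiter-Glo luminescence.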
HT1080-NT tox – kills 2HG-producing HT-1080-NT fibrosarcoma cells; 360,000 compounds, 1.6% hits; AID 686970; Potency, µM (series often up to 46.1 µM), for inactives: at the highest dose activity, negative = less viability, hits mostly cytotoxic; HT-1080-NT fibrosarcoma viability, CellTiter-Glo ATP luminescence, 48 h;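 note: NT is the 2HG producing partner of a matched IDH1 knockdown line; potency is the fitted concentration of half-maximal effect; 0% = DMSO-treated cells and -100% = media-only wells without cells; nearly all actives have a fitted effect of over 55% in size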
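Luminescent CellTiter-Glo readout after 48 hours of compound exposure at 37 degrees C defined viability of HT-1080-NT cells. Activity was normalized to DMSO wells and cell-free media wells; concentration-response curves were fitted and assigned curve classes.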
TDP1 cell noCPT – qHTS for Inhibitors of human tyrosyl-DNA phosphodiesterase 1 (TDP1): qHTS in cells in absence of CPT; DT40 Tdp1-/- hTDP1 cells, no CPT, ATP luminescence, 48 h; Potency, µM (titrated, usually from 46.2 µM), for the others: at the highest dose activity change, negative = growth inhibition, most hits filed as inhibitors; 420,000 compounds, 15% hits; note: potency is the fitted concentration of half-maximal effect; nearly all actives have a fitted effect of over 55% in size
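Compound effects on proliferation are scored in DT40 Tdp1-/-;hTDP1 cells in the absence of CPT. ATP levels (CellTiter-Glo luminescence) are recorded after a ≥48 hr, 37 °C incubation.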
HT1080 IDH1KD tx – toxicity to HT-1080 IDH1 knockdown cells (counter line) | HT-1080 IDH1 knockdown viability, ATP luminescence, 48 h | Potency, µM (top dose mostly 46.1 µM), without a hit: at the top dose activity, negative = toxicity, usual class: cytotoxic | 360,000 compounds, 2% hits;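 note: potency is the fitted concentration of half-maximal effect; 0% = DMSO wells and -100% = cell-free medium wells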
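Assay cells: HT-1080 with IDH1 knockdown, 750 per well, RPMI/5% FBS. Exposure: 48 h at 37 °C following 2 h pre-incubation. Read: CellTiter-Glo luminescence; fitted concentration-response, curve class assigned.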
uPA generation – blocks generation of uPA at the cell surface | AID 540303 | Potency, µM (series often up to 38.3 µM), for inactives: at the highest dose activity change, negative = inhibition, usual class: inhibitors | cell surface uPA generation assay, qHTS | 330,000 compounds, 0.31% hits; active = well fitted inhibition curve with a large enough effect; inconclusive = small, poorly fitted or top-dose-only effect; inactive = no such curve, though single readings can be large or run the other way; tested in mouse RAW 264.7 cells; note: potency is the fitted concentration of half-maximal effect; nearly all actives have a fitted effect of over 55% in size
IL1B secr inh – blocks inflammasome-driven IL-1 beta release. AID 743279. activity change, % at 57.5 µM. 360,000 compounds, 4.7% hits. THP-1 LPS/ATP IL-1B secretion, AlphaLISA, 16 h; active compounds read low; in the data active = activity change below about -50%; inconclusive = mostly about -30% to -49%
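Secreted IL-1B measured by AlphaLISA bead assay after 16 h compound exposure of THP-1 cells; compounds (final up to 57.5 uM) added 1 h before LPS (250 ng/mL) and ATP (1.25 mM) stimulation; lower signal means less secretion.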
Starred values were filed as active, the others as inactive; i = inactive; ? = inconclusive; / = no result given; [ ] = remark or other dose. Rows were chosen to be rich in hits. Some 19% of all compounds tested hit in one or more screens of this group. Unless noted, calls come from the whole dose curve; as a rule, active = well fitted curve in the direction sought with a large enough effect; inconclusive = small, poorly fitted or top-dose-only effect, or another doubt; inactive = no such curve, though single readings can be large; an effect the other way counts as inactive or inconclusive. Unless noted, % is set by controls: 0 for no effect and ±100 for the full control effect.

SMILES	TDP1 cell CPT	HT1080-NT tox	TDP1 cell noCPT	HT1080 IDH1KD tx	uPA generation	IL1B secr inh
C[C@H]1CN([C@@H](C)CO)S(=O)(=O)c2ccc(C#CC(C)(C)O)cc2O[C@H]1CN(C)Cc1ccccc1	18.4µM*	-13.1%	23.1µM*	-8.2%	/	-26.7
O=C(NCc1ccco1)C1CC(c2ccc(Cl)c(Cl)c2)=NO1 (stereo not given)	13µM*	?	8.2µM*	-5.1%	?	21.3
Cc1cccc(C(=O)N/N=C/c2ccccn2)c1	?	-19.1%	14.6µM*	?	-5.3%	27.1
O=S(=O)(c1ccc(F)cc1)N(Cc1nc(-c2ccccc2)no1)C1CCCCC1	?	/	16.4µM*	/	/	/
O=C(c1ccco1)N1CCN(C(=O)c2ccc(-c3ccc(Cl)cc3)o2)CC1	18.4µM*	11.1%	?	9.7%	-16.4%	-6.2
CCCOc1cccc(C(=O)Nc2ccc(CN3CCOCC3)cc2)c1	-21.7%	1.2%	?	-15.4%	-9.6%	-53.5*
Cn1cnc2c(=O)oc3ccc(S(=O)(=O)Nc4ccc(F)cc4)cc3c21	-6.8%	/	-10.2%	/	/	/
O=C(NCCCn1ccnc1)c1cc(-c2cccs2)on1	4.61µM*	?	4.61µM*	?	-11.2%	36.8
CCOC(=O)N1CCN(Cc2nc3cc(NC(=O)c4ccc(F)cc4)ccc3n2C(C)C)CC1	0.92µM*	/	1.03µM*	/	/	/
CC(C)N1C(=O)S/C(=C/c2ccc(Sc3nc4ccccc4[nH]3)o2)C1=O	14.6µM*	-4.2%	10.3µM*	?	-7.3%	-79.0*
O=C(NCCOc1ccccc1)c1ccccc1[N+](=O)[O-]	-3.6%	4.8%	-3.2%	2.5%	-29.9%	11.8
Cc1noc(C)c1NC(=O)N(C)C[C@H]1Oc2c(NC(=O)Nc3ccc4c(c3)OCO4)cccc2C(=O)N([C@H](C)CO)C[C@@H]1C	7.0%	-1.2%	-29.9%	-3.6%	1.9%	23.2
CN1CCN(NC(=O)c2ccc(Br)s2)CC1	?	5.7%	-29.9%	-0.4%	-0.5%	0.0
Cc1ccc(Cn2nnc3c(=O)[nH]c(C4CCCN(C(=O)Nc5ccc(F)cc5)C4)nc32)cc1 (stereo not given)	?	-1.5%	18.4µM*	-13.3%	/	8.7
O=C1O/C(=C/c2ccccc2)c2ccccc21	0.9%	6.8%	-4.6%	5.8%	-1.1%	22.4
Cc1ccc2nc(N3CCCCCC3)c(CN(CC3CCCO3)C(=O)c3cncs3)cc2c1 (stereo not given)	-5.7%[9.04 µM]	/	-23.1%	/	/	/
Cc1ccn(CCC(=O)NC2CC(C)(C)Cc3c2cnn3-c2ccccc2C)n1 (stereo not given)	?	0.1%	?	12.0%	-1.9%	13.3
CN1CCN(c2ccc(Cl)cc2NC(=O)c2ccc(S(=O)(=O)N(C)C)cc2)CC1	18.4µM*	-13.7%	?	-12.7%	1.6%	?
C(=N\Nc1ccccc1)/c1nc2ccccc2s1	-4.8%	-0.1%	-12.6%	-8.3%	4.8%	0.0
COc1ccc(NS(=O)(=O)c2cccc(C(=O)NCc3ccccc3CN3CCOCC3)c2)cc1	-29.7%	-21.0%	?	-2.1%	14.8%	-11.0
CCOC(=O)[C@]12CCCC=C1N(Cc1ccccc1)C(=O)[C@H](CC(=O)NCCc1ccccc1OC)C2	?	-27.6%	13µM*	-29.8%	/	-21.6
O=[N+]([O-])c1ccc(Oc2cc(NC3CCCCCCC3)c([N+](=O)[O-])cc2[N+](=O)[O-])cc1	?	1.8%	-19.0%	10.1%	1.0%	-11.7
COc1ccc(C2CC(c3cccs3)=NN2S(=O)(=O)c2ccc(C)cc2)cc1 (stereo not given)	23.1µM*	15.5%	23.1µM*	15.4%	1.5%	-9.9
COc1ccc(C(=O)c2c3ccc(C(F)(F)F)cc3[n+]([O-])n2CCCN)cc1	?	-14.7%	?	-2.1%	-13.0%	-6.9
Cc1cc(F)ccc1N1CCC(N2CCN(C(C)C)C(CCO)C2)CC1 (stereo not given)	?	-3.1%	23.1µM*	-10.3%	13.1%	-2.5
SMILES	TDP1 cell CPT	HT1080-NT tox	TDP1 cell noCPT	HT1080 IDH1KD tx	uPA generation	IL1B secr inh
COCc1cccc(-c2csc(C(C)(O)c3ccc(OC)cc3)n2)c1 (stereo not given)	?	13.2%	?	-3.2%	/	16.6
CCc1c(-c2ccc(Cl)cc2)ncn1Cc1cccc(-c2ccccc2)c1	6.51µM*	?	7.31µM*	?	/	-17.7
CC(=O)n1cc([C@@H]2C=C(C(=O)NCc3ccccc3)O[C@H](OCCCCO)C2)c2ccccc21	?	-0.4%	18.4µM*	-4.0%	-0.8%	-0.9
CSc1ncc(C(=O)Nc2cccc(Cl)c2C)c(-c2ccccc2)n1	-15.6%	/	?	/	/	/
C[C@H](CO)N1C[C@H](C)[C@@H](CN(C)Cc2ccc3c(c2)OCO3)Oc2c(NC(=O)C3CCCCC3)cccc2C1=O	20.6µM*	-7.6%	23.1µM*	-11.1%	-3.9%	?
OCCC1CN(CC2CCCCC2)CCN1CC1CCCCC1 (stereo not given)	-24.9%	6.6%	?	4.9%	0.3%	16.5
CCC(=O)OCC(=O)C1(OC(=O)CC)[C@H](C)C[C@H]2[C@H]3[C@H]([C@@H](O)C[C@@]21C)[C@@]1(C)C=CC(=O)C=C1C[C@H]3Cl (stereo not given in full)	-14.2%	?	-21.4%	?	6.1%	-51.0*
COc1ccc(-c2nc3cc(C)ccn3c2NCC2CCCO2)cc1OC (stereo not given)	-3.5%	3.3%	-0.1%	0.5%	0.3%	10.1
O=C(Nc1cnn(Cc2ccc(Cl)cc2Cl)c1)c1cc(-c2cccs2)on1	-35.3%	-1.3%	?	-27.8%	/	-0.1
O=C(Nc1cc2c(cc1C(=O)c1ccccc1Br)OCCO2)c1cccc(Cl)c1	-0.8%	/	-11.7%	/	/	/
COCCN1C(=O)N(c2cccc(OC)c2)C(=O)C1CC(=O)Nc1ccccc1 (stereo not given)	8.6%	/	-8.0%	/	/	/
CC(NC(=O)C(=O)Nc1c2c(nn1-c1ccc(F)cc1)CSC2)c1ccccc1 (stereo not given)	-86.0%	/	8.2µM*	/	/	/
COc1ccc(Nc2ncc(C(=O)N3CCN(c4ccc(F)cc4)CC3)c3ccccc23)cc1	23.1µM*	-14.8%	5.17µM*	-9.7%	-1.9%	-59.5*
COCCNC(=O)C(NC(=O)C1CCC(C)CC1)C(C)C (stereo not given)	-1.8%	3.2%	-5.4%	-1.0%	-9.6%	40.5
COc1ccc(NC(=O)c2cc(-c3ccccn3)nc3ccccc23)c(OC)c1	29.1µM*	0.0%	14.6µM*	-15.5%	0.8%	?
CCOC(=O)c1cc(S(=O)(=O)NCc2ccc(C)cc2)[nH]n1	?	/	-16.3%	/	/	/
Cc1ccc(C)c(N2CCN(C(=O)C3CCCN(S(=O)(=O)c4cccc5nonc45)C3)CC2)c1 (stereo not given)	9.2µM*	/	6.51µM*	/	/	/
CN(C)c1ccc(C=C2C=Cc3ccccc32)cc1	-12.4%	12.0%	-16.7%	-0.2%	-7.8%	?
CC(=O)Nc1ccc(S(=O)(=O)NCCC(=O)OCc2ccc([N+](=O)[O-])cc2)cc1	13µM*	12.3%	16.4µM*	18.1%	-0.9%	i
